Measured values reported in the supplement of paper PMC10849652.
Targets with a hit are over-represented here; the source holds about 7,900 in all. About 0.6% of all pairs of compound and target were hits. Unmarked numbers belong to inactive results.

Legend:
Test in all cases: log2 fold change, soluble protein after heating vs DMSO (PISA); higher = thermal stabilisation; K562 cells, 10 uM, 30 min; active = over 0.2 and 3.5 SD of the protein, either way, in both replicates (recomputed)
[1] = compound: COC1=CC=C(C=C1)CN2C=CC3=C2C=C(C=C3)C(=O)NO
In short: (§1)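 K562 cells at 2×10^6 cells/mL were exposed to 10 μM compound for 30 min, then aliquots were heated for 3 min across 48°C-58°C, pooled, and extracted in PBS containing 0.5% NP-40 at 4°C. The supernatant after 21,000xg for 90 min was taken as soluble protein and measured by TMTpro 16plex LC-MS/MS with channel sums equalised. Thermal stability is reported relative to control samples, with values from duplicates. Fold changes are given on a log2 scale.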

filanesib = compound: CON(C)C(=O)N1N=C(c2cc(F)ccc2F)S[C@@]1(CCCN)c1ccccc1 [filanesib]
In short: as §1

zotarolimus = compound: CO[C@H]1C[C@@H]2CC[C@@H](C)[C@@](O)(O2)C(=O)C(=O)N2CCCC[C@H]2C(=O)O[C@H]([C@H](C)C[C@@H]2CC[C@H](n3cnnn3)[C@H](OC)C2)CC(=O)[C@H](C)/C=C(\C)[C@@H](O)[C@@H](OC)C(=O)[C@H](C)C[C@H](C)/C=C/C=C/C=C/1C [zotarolimus]
In short: as §1

idasanutlin = compound: COc1cc(C(=O)O)ccc1NC(=O)[C@@H]1N[C@@H](CC(C)(C)C)[C@](C#N)(c2ccc(Cl)cc2F)[C@H]1c1cccc(Cl)c1F [idasanutlin]
In short: as §1

alisertib = compound: COc1cc(Nc2ncc3c(n2)-c2ccc(Cl)cc2C(c2c(F)cccc2OC)=NC3)ccc1C(=O)O [alisertib]
In short: as §1

[2] = compound: COc1cc2nc(-c3cc(F)ccc3O)nc(N[C@@H]3CNC[C@H]3C(C)(C)O)c2cc1OC
In short: as §1

gefitinib = compound: COc1cc2ncnc(Nc3ccc(F)c(Cl)c3)c2cc1OCCCN1CCOCC1 [gefitinib]
In short: as §1

[3] = compound: COc1cccc2cc(-c3nc([C@H]4CC[C@H](C(=O)O)CC4)n4ncnc(N)c34)[nH]c12
In short: as §1

lapatinib = compound: CS(=O)(=O)CCNCc1ccc(-c2ccc3ncnc(Nc4ccc(OCc5cccc(F)c5)c(Cl)c4)c3c2)o1 [lapatinib]
In short: as §1

pictilisib = compound: CS(=O)(=O)N1CCN(Cc2cc3nc(-c4cccc5[nH]ncc45)nc(N4CCOCC4)c3s2)CC1 [pictilisib]
In short: as §1

[4] = compound: CS(=O)(=O)c1ccc(-c2cnc(N)c(C(=O)Nc3ccccc3)n2)cc1
In short: as §1

crizotinib = compound: C[C@@H](Oc1cc(-c2cnn(C3CCNCC3)c2)cnc1N)c1c(Cl)ccc(F)c1Cl [crizotinib]
In short: as §1

[5] = compound: C[C@@H]1COCCN1C2=NC(=NC(=C2)C3(CC3)S(=O)(=O)C)C4=C5C=CNC5=CC=C4
In short: as §1

[6] = compound: C[C@H](C1=CC=C(C=C1)C(=O)NC2=C3C=CNC3=NC=C2)N
In short: as §1

duvelisib = compound: C[C@H](Nc1ncnc2nc[nH]c12)c1cc2cccc(Cl)c2c(=O)n1-c1ccccc1 [duvelisib]
In short: as §1

gandotinib = compound: Cc1cc(Nc2cc(CN3CCOCC3)c3nc(C)c(Cc4ccc(Cl)cc4F)n3n2)n[nH]1 [gandotinib]
In short: as §1

tozasertib = compound: Cc1cc(Nc2cc(N3CCN(C)CC3)nc(Sc3ccc(NC(=O)C4CC4)cc3)n2)n[nH]1 [tozasertib]
In short: as §1

[7] = compound: Cc1cc(SCc2sc(-c3ccc(C(F)(F)F)cc3)nc2C)ccc1OCC(=O)O
In short: as §1

doramapimod = compound: Cc1ccc(-n2nc(C(C)(C)C)cc2NC(=O)Nc2ccc(OCCN3CCOCC3)c3ccccc23)cc1 [doramapimod]
In short: as §1

ispinesib = compound: Cc1ccc(C(=O)N(CCCN)[C@@H](c2nc3cc(Cl)ccc3c(=O)n2Cc2ccccc2)C(C)C)cc1 [ispinesib]
In short: as §1

UniProt Q92538, sequence (Q92538 whole entry, looked up): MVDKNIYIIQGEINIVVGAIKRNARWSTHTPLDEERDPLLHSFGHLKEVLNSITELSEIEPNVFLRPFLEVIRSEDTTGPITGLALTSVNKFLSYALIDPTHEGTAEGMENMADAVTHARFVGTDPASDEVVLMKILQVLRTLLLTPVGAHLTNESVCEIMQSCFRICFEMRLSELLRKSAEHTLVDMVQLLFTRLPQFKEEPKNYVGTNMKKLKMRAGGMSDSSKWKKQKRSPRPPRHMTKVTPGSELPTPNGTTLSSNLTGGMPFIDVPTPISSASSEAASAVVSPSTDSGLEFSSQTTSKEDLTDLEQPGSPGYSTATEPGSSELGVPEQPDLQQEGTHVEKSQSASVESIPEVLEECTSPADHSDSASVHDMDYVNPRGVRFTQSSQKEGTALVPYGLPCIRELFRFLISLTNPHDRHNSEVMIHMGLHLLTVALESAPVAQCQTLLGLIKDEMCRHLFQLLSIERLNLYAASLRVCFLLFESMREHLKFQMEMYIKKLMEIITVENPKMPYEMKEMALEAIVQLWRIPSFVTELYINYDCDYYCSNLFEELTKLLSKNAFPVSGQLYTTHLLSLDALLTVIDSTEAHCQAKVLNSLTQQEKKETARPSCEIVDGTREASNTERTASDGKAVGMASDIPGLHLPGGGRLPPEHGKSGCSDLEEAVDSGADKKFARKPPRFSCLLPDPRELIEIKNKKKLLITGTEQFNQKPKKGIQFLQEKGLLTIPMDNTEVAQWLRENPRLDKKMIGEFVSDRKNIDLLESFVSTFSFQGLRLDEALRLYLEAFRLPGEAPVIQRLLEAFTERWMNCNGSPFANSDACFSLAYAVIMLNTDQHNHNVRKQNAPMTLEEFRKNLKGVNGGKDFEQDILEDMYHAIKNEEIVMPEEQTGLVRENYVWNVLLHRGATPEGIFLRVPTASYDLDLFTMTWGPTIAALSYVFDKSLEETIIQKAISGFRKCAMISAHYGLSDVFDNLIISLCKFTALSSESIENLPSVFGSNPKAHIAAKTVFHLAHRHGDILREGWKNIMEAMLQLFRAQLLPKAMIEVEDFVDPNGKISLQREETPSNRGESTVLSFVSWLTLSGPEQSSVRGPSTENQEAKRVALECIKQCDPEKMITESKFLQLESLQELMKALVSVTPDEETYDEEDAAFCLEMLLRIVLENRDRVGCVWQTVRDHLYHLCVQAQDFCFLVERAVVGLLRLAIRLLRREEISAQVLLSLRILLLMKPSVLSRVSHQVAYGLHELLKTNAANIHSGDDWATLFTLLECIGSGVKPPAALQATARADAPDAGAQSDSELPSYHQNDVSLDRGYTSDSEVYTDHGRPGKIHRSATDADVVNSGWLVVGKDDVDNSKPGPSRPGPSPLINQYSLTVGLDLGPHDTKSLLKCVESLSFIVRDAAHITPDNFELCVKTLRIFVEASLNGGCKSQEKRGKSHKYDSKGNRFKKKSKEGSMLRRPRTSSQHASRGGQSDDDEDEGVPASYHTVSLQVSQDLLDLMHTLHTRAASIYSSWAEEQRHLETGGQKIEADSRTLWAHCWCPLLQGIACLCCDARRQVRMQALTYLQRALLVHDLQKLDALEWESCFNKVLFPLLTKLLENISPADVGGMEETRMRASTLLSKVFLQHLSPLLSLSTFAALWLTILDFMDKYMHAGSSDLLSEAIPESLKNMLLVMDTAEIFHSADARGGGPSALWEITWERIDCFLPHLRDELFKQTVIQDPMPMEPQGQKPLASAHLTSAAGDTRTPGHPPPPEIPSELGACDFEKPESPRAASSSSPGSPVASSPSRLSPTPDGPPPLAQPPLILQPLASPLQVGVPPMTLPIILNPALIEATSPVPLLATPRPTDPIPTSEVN
UniProt P48507, sequence (P48507 whole entry, looked up): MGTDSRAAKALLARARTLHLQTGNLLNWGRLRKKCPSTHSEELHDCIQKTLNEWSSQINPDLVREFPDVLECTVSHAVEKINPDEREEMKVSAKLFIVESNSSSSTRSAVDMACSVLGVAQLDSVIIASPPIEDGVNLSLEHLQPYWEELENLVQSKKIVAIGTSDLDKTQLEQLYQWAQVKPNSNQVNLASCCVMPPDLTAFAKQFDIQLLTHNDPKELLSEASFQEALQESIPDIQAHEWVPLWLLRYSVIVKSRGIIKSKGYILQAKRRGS
UniProt P51570, sequence (P51570 whole entry, looked up): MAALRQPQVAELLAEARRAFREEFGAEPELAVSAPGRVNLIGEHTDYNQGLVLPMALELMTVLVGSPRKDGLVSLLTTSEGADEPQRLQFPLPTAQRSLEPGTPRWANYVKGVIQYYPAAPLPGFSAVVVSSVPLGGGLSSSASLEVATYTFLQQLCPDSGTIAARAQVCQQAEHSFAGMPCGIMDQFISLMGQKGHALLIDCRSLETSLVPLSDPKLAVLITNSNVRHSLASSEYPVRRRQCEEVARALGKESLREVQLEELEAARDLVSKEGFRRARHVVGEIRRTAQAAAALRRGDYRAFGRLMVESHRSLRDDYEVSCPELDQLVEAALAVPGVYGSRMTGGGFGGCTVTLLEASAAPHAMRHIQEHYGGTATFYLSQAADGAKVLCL
UniProt P23327, sequence (P23327 whole entry, looked up): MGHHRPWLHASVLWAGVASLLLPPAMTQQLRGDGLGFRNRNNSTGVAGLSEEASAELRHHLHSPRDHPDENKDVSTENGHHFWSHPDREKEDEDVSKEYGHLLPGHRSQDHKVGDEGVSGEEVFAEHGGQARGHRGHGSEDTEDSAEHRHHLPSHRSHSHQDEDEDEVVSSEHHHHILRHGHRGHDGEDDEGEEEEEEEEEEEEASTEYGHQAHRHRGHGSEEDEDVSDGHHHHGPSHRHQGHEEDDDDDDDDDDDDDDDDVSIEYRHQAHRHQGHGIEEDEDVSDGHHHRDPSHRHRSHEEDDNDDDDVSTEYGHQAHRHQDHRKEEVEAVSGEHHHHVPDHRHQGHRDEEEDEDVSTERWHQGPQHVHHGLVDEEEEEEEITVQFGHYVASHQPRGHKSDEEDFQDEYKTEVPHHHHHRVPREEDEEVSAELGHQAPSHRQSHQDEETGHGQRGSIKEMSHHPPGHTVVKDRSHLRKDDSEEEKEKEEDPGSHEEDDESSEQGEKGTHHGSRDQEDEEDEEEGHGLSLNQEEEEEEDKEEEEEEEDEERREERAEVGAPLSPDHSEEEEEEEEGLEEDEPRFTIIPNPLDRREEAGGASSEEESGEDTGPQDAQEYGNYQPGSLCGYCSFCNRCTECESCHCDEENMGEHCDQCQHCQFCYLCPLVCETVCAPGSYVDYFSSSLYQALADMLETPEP
UniProt Q96JB3, sequence (Q96JB3 whole entry, looked up): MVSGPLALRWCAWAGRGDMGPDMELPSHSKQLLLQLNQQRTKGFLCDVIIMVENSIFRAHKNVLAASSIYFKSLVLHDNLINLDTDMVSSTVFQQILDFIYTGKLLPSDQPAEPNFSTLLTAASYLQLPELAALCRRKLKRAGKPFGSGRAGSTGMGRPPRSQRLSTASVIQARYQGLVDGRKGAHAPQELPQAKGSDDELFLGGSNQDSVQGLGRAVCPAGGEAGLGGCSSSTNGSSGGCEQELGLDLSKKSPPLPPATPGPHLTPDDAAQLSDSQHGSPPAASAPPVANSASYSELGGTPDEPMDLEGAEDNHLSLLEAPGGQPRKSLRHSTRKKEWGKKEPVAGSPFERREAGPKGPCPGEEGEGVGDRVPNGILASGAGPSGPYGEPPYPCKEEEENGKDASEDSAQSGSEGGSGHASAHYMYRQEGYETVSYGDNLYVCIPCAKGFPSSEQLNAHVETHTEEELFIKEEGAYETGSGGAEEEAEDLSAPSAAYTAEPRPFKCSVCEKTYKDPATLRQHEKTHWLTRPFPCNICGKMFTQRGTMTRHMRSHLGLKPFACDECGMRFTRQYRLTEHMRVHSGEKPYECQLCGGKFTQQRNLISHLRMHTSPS
UniProt Q06546, sequence (Q06546 whole entry, looked up): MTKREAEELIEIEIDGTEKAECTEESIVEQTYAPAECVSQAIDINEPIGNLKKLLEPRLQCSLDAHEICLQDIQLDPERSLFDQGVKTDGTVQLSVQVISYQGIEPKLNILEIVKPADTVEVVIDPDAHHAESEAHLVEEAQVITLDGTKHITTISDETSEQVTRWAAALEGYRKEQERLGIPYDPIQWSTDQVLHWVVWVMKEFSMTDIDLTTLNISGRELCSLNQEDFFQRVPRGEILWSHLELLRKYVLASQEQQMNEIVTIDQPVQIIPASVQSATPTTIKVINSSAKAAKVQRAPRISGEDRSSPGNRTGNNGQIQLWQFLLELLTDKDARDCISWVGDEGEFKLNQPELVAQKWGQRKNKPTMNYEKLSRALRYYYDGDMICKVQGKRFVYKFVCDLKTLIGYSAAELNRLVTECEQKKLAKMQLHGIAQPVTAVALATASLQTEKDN
UniProt Q10472, sequence (Q10472 whole entry, looked up): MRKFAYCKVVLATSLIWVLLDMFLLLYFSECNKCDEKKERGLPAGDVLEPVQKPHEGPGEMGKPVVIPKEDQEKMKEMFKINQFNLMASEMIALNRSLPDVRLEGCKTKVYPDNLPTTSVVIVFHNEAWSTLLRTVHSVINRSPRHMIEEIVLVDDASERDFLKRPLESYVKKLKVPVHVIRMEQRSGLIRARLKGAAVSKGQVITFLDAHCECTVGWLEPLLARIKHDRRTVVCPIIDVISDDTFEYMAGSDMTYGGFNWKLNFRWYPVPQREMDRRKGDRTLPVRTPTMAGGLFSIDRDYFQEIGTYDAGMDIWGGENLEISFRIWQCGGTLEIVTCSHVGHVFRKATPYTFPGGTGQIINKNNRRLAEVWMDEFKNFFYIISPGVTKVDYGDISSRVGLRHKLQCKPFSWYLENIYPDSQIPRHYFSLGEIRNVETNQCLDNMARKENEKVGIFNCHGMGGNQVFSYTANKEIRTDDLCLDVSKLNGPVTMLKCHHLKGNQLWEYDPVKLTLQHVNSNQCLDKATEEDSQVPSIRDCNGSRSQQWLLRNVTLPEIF
UniProt P60520, sequence (P60520 whole entry, looked up): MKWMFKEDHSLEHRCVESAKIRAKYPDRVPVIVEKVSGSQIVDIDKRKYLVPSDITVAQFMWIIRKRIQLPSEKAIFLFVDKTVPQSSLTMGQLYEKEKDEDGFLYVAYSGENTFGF

Row | Target | log2 fold change [1] | log2 fold change (filanesib) | log2 fold change (zotarolimus) | log2 fold change (idasanutlin) | log2 fold change (alisertib) | log2 fold change [2] | log2 fold change (gefitinib) | log2 fold change [3] | log2 fold change (lapatinib) | log2 fold change (pictilisib) | log2 fold change [4] | log2 fold change (crizotinib) | log2 fold change [5] | log2 fold change [6] | log2 fold change (duvelisib) | log2 fold change (gandotinib) | log2 fold change (tozasertib) | log2 fold change [7] | log2 fold change (doramapimod) | log2 fold change (ispinesib)
1 | GABPA (UniProt Q06546) | 0.01 | -0.111 | 0.063 | -0.025 | -0.002 | -0.134 | 0.032 | 0.029 | 0.048 | 0.02 | 0.059 | -0.028 | 0.126 | 0.012 | 0.089 | -0.029 | 0.025 | 0.068 | -0.018 | -0.099
2 | GBF1 (UniProt Q92538) | -0.005 | 0.038 | 0.008 | -0.037 | -0.013 | 0.025 | -0.012 | -0.054 | -0.036 | -0.036 | -0.032 | -0.131 | 0.023 | 0.08 | -0.028 | -0.197 | 0.039 | 0.041 | 0.059 | 0.012
3 | HIP1 (UniProt O00291) | 0.022 | -0.026 | 0.017 | -0.003 | -0.269 | 0.029 | 0.016 | 0.047 | 0.059 | 0 | 0.054 | -0.131 | 0.035 | -0.002 | 0.085 | 0.029 | -0.086 | 0.027 | 0 | -0.033
4 | HIC2 (UniProt Q96JB3) | -0.067 | 0.226 | -0.012 | 0.238 | -0.057 | -0.386 | -0.073 | -0.066 | 0.207 | -0.052 | -0.037 | 0.067 | -0.079 | 0.043 | -0.103 | 0.088 | 0.121 | 0.011 | 0.121 | -0.061
5 | GATA1 (UniProt P15976) | -0.023 | 0.001 | -0.05 | -0.034 | 0.02 | 0.07 | 0.014 | -0.087 | 0.008 | -0.021 | 0.03 | 0.16 | -0.032 | 0.046 | -0.061 | 0.112 | 0.031 | -0.071 | 0.017 | -0.063
6 | GAPVD1 isoform 6 (UniProt Q14C86) | 0.003 | 0.033 | 0.055 | -0.021 | 0.047 | -0.048 | -0.013 | -0.068 | 0.041 | -0.025 | -0.012 | -0.145 | 0.017 | 0.075 | -0.058 | -0.081 | 0.061 | 0.147 | 0.038 | -0.133
7 | GNAS (UniProt Q5JWF2) | -0.048 | 0 | -0.03 | -0.048 | -0.09 | 0.052 | 0.108 | -0.077 | 0.02 | 0.051 | 0.049 | 0.047 | 0.039 | -0.031 | 0.07 | -0.034 | -0.026 | 0.003 | 0.007 | -0.141
8 | HMGCR isoform 3 (UniProt P04035) | -0.097 | -0.027 | 0 | 0.188 | -0.146 | 0.166 | 0.01 | -0.045 | -0.066 | -0.13 | -0.259 | 0.071 | -0.234 | -0.004 | 0.003 | 0.092 | -0.088 | -0.065 | 0.025 | 0.111
9 | HIST2H2BF isoform 2 (UniProt Q5QNW6) | 0.062 | 0.248 | -0.163 | 0.437 | 0.081 | -0.112 | 0.053 | -0.314 | 0.047 | -0.137 | -0.049 | -0.095 | -0.279 | 0.38 | -0.051 | -0.018 | 0.119 | -0.064 | 0.253 | -0.178
10 | HDAC6 (UniProt Q9UBN7) | 0.676 (active) | 0.006 | 0.008 | -0.055 | -0.097 | 0.028 | 0.043 | -0.027 | 0.016 | 0.062 | -0.019 | -0.057 | -0.007 | 0.066 | 0.045 | 0.079 | -0.091 | 0.062 | 0.015 | -0.027
11 | HRC (UniProt P23327) | -0.089 | 0.019 | -0.032 | 0.035 | -0.059 | -0.008 | 0.035 | -0.007 | -0.039 | 0.017 | 0.027 | 0.096 | -0.342 (active) | 0.012 | 0.062 | 0.064 | -0.053 | -0.033 | -0.033 | 0.037
12 | HEATR5B (UniProt Q9P2D3) | -0.006 | -0.005 | -0.071 | 0 | 0.006 | 0.039 | -0.045 | 0.033 | 0.018 | -0.065 | 0.055 | -0.058 | -0.11 | 0.103 | -0.026 | -0.039 | -0.019 | 0.036 | -0.015 | -0.021
13 | GALNT1 (UniProt Q10472) | 0.224 | 0.058 | 0.005 | -0.033 | 0.047 | 0.044 | 0.066 | 0.034 | 0 | 0.023 | 0.014 | -0.012 | 0.019 | -0.013 | 0.046 | 0.012 | -0.043 | 0.004 | 0.026 | 0.048
14 | GALK1 isoform 2 (UniProt P51570) | -0.023 | -0.201 | 0.012 | -0.106 | -0.125 | -0.049 | -0.005 | 0.036 | 0.147 | -0.05 | -0.1 | -0.041 | 0.037 | -0.088 | -0.021 | -0.087 | -0.013 | 0.056 | 0.012 | 0.078
15 | GABARAPL2 (UniProt P60520) | 0.185 | -0.01 | -0.036 | -0.072 | 0.016 | 0.033 | -0.014 | 0 | -0.006 | -0.059 | 0.081 | -0.178 | 0.036 | 0.006 | 0.053 | 0.039 | 0.031 | 0.005 | -0.073 | -0.151
16 | GCLM (UniProt P48507) | 0.066 | -0.004 | 0.071 | -0.124 | -0.003 | 0.026 | 0.06 | -0.057 | 0.011 | 0.046 | 0.058 | -0.003 | 0.042 | -0.019 | -0.007 | -0.15 | 0.108 | 0.06 | -0.072 | 0.076
